# Assay outcomes deposited in PubChem BioAssay by several laboratories.
# TROY NFkB inh = inhibitors of TROY-dependent NF-kB signaling; Q293 LMP1-TROYcd NF-kB luciferase reporter, 4 h; inhibition, % at 10 µM; 360,000 tested, 0.98% active; AID 1347056;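 active means compounds whose plate-normalised and pattern-corrected inhibition of the luciferase reporter signal at the single screening dose is 50% or more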
# HSP90 refold inh = inhibitors of HSP90 luciferase refolding in rabbit reticulocyte lysate. luciferase refolding luminescence, 3 h. 290,000 tested, 0.91% active. inhibition, % at 5.6 µM;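 active means inhibition above the screen-wide mean plus 3 SD, computed separately per campaign, cut at about 16% in these data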;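 further: 0% = DMSO wells and 100% = 60 µM geldanamycin wells; inhibitors lower the luminescence because luciferase stays unfolded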
# LGR2 inh = blocks bursicon-induced cAMP signaling via Drosophila LGR2 | HEK293 LGR2, CRE-luciferase, bursicon-stimulated, 4 h | inhibition, % at 9.99 µM | 380,000 tested, 0.35% active;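 active means drop in luminescence signal, shown as inhibition above about 50% in the replicate tests, limit read from the data, passing the limit was not always enough; inconclusive means probably only some replicates passing the limit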;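 further: agonist challenge used bursicon conditioned medium at about half maximal strength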
# TWEAK-Fn14 inh = blocks TWEAK-Fn14 interaction in a reporter cell assay | TWEAK-stimulated Fn14 reporter cells, luciferase luminescence, 8 h | inhibition, % at 10 µM | 360,000 tested, 2% active; in the data active means inhibition above about 50%
# Active calls of the source: *; ? = inconclusive; . = no result given. Shown are actives, neighbours in structure and some others; about 2.2% of the full set was active somewhere.
SMILES,TROY NFkB inh,HSP90 refold inh,LGR2 inh,TWEAK-Fn14 inh
C[C@@H]1CCCCO[C@H](CN(C)S(=O)(=O)c2cccs2)[C@H](C)CN([C@@H](C)CO)C(=O)c2cc(NC(=O)CCCN(C)C)ccc2O1,.,.,-8.9,.
COc1ccc(S(=O)(=O)Nc2ccc3c(c2)C(=O)N([C@@H](C)CO)C[C@H](C)[C@@H](CN(C)S(=O)(=O)c2cccs2)OCCCC[C@H](C)O3)cc1,.,.,-8.8,.
COC(=O)c1c(C)n(-c2ccc(OC)cc2)c2ccc(O)cc12,39.3,-3.5,.,52.1*
COc1cccc2c1OC1(C)CC2NC(=O)N1c1cccc(C(=O)Nc2ccc3c(c2)OCCO3)c1 (stereo unspecified),30.9,2.4,-18.9,82.7*
COc1ccccc1/C=N/NC(=O)CSc1cc(C)nc2ccccc12,22.6,-0.7,8.9,22.2
CC1CCN(CCCNS(=O)(=O)c2cc(Br)cc3c2N(C(=O)C2CC2)CC3)CC1,-1.8,-2.3,1.5,72.6*
Cc1ccccc1OCC(=O)NNC(=O)C1CCN(c2ncnc3sc(C)c(C)c23)CC1,53.0*,.,-2.4,44.7
CCc1cc2c(N3CCN(c4ccccc4)CC3)ncnc2s1,20.1,0.7,7.5,60.5*
CNC[C@@H]1Oc2cc(C#CCC(C)C)ccc2S(=O)(=O)N([C@@H](C)CO)C[C@H]1C,.,.,-11.9,.
CN(C)C=NC(=O)c1[nH]c2ccc(Cl)cc2c1-c1ccccc1,42.6,6.8,-2.5,69.3*
COc1ccc(-c2csc3ncn(Cc4ccccc4)c(=O)c23)cc1,-6.6,-1.2,-21.7,90.8*
O=C(C[C@@H]1CC[C@@H]2[C@H](COC[C@H](O)CN2C(=O)Cc2ccccc2)O1)NC1CCCC1,.,.,17.9,.
CO[C@H]1CN(C)C(=O)c2cc(C#N)ccc2OC[C@@H]2O[C@H](CC[C@H]2OC)CCN(C)C(=O)[C@@H]1C,.,.,0.1,.
O=C(Nc1ccc(S(=O)(=O)N2CCOCC2)cc1)c1cc(-c2cc(Cl)ccc2O)n[nH]1,69.4*,7.9,?,90.6*
CC(=O)Nc1cc(-c2cccc(NS(C)(=O)=O)c2)cn2c(-c3ccc(F)c(Cl)c3)cnc12,-2.2,.,13.1,91.8*
CCOc1ccc(/C=N/NS(=O)(=O)c2ccc(C)cc2)cc1OC,14.7,-2.4,-21.9,-6.6
COc1ccc(C(=O)/C(C#N)=N/Nc2ccc([N+](=O)[O-])cc2)cc1,62.8*,-4.6,13.1,59.0*
COc1ccc(C(=O)c2[nH]c(N)c(C(=O)NCCc3c[nH]c4ccccc34)c2-c2c(F)cccc2Cl)cc1,22.9,.,25.9,54.5*
COCCCNc1ccn2nc(-c3cccc(Cl)c3)cc2n1,2.7,.,-70.7,34.0
O=C(Nc1ccc(-c2nc3ccccc3s2)cc1)c1cc(-n2cnnc2)ccc1Cl,53.2*,6.2,-0.7,94.7*
Cc1ccc(S(=O)(=O)N(C)C[C@@H]2Oc3ccc(NS(=O)(=O)c4cccs4)cc3C(=O)N([C@H](C)CO)C[C@@H]2C)cc1,.,.,5.2,.
COc1ccc(NC(=O)Nc2ccc3c(c2)[C@H]2C[C@H](CC(=O)N(C)C)O[C@@H](CO)[C@H]2O3)cc1,.,.,-3.2,.
O=C(Nc1ccc2c(c1)OCCO2)C(c1cc2ccccc2o1)N1CCC(Cc2ccccc2)CC1 (stereo unspecified),85.1*,.,13.6,89.5*
Cc1cc(C(F)(F)F)c(C#N)c(SCC(=O)Nc2nc3cc(Br)ccc3s2)n1,72.0*,-2.9,-31.0,78.8*
CC(=O)c1c(C)[nH]c(C(=O)COc2cc(C)ccc2C(C)C)c1C,48.5,3.7,.,63.9*
SMILES,TROY NFkB inh,HSP90 refold inh,LGR2 inh,TWEAK-Fn14 inh
Cc1cccc(S(=O)(=O)c2c(N)n(/N=C/c3ccccc3)c3nc4ccccc4nc23)c1,-11.9,-0.3,.,15.5
O=C(Nc1ccc(F)cc1)N1C[C@H]2[C@@H](c3ccccc31)[C@@H](CO)N2C(=O)c1ccccc1,.,.,6.2,.
COc1ccc(NC2=C(C(C)=O)C(c3ccc(OC)c(OC)c3)C(C(C)=O)C(C)(O)C2)cc1 (stereo unspecified),38.5,2.0,.,53.7*
CCOC(=O)c1ccc(-n2c(CN3CCC(O)CC3)nc3ccc([N+](=O)[O-])cc3c2=O)cc1,53.1*,4.4,-10.0,28.6
CCC1(C)Cc2c(sc(NC(=S)NC(=O)c3ccccc3)c2C#N)CO1 (stereo unspecified),1.4,2.2,-60.3,-12.3
O=C1C(Cl)=C(NCCN2CCCCC2)C(=O)c2ccccc21,53.6*,2.8,.,92.9*
COCC#Cc1cnc2c(c1)C(=O)N([C@H](C)CO)C[C@H](C)[C@@H](CN(C)Cc1ccc3c(c1)OCO3)O2,.,.,-9.8,.
CO[C@H]1CN(C)C(=O)c2ccc(NC(=O)Cc3ccccc3)cc2OC[C@H](C)N(C)C[C@@H]1C,.,.,5.5,.
CC(=O)N(C)C1=C(N2CCOCC2)C(=O)c2ccccc2C1=O,32.1,3.8,.,74.3*
N#Cc1ccc(-c2ccc([C@H]3[C@@H](CO)N4C(=O)CN(C(=O)C5CCCC5)C[C@H]34)cc2)cc1,.,.,-6.0,.
